We go through 40 compounds from PubChem BioAssay (EPA / NIEHS).

The structures appear in SMILES notation. The source made the active and inactive calls. How the source made its calls: active means hit-call score of the fitted dose curve at least 0.9, where 1 is the maximum; inactive means score below 0.9.

The test can be described thus: ATG_AP_1_CIS: Attagene CIS-FACTORIAL HepG2 Assay for human Activator Protein 1 (AP-1) (AID 2282931). As to conditions: HepG2 Attagene cis-factorial AP-1 reporter mRNA; actives raise or lower the signal. Here is the method: ATG_CIS is a cell-based, multiplexed-readout assay that uses HepG2, a human liver cell line, with measurements taken at 24 hours after chemical dosing in a 24-well plate.ATG_AP_1_CIS is one of 52 assay component(s) measured or calculated from the ATG_CIS assay. It is designed to make measurements of mRNA induction, a form of inducible reporter, as detected with fluorescence intensity signals by Reverse transcription polymerase chain reaction (RT-PCR) and Capillary electrophoresis technology.Data from the assay component ATG_AP_1_CIS was analyzed into 1 assay endpoint. This assay endpoint, ATG_AP_1_CIS, was analyzed with bidirectional fitting relative to DMSO as the negative control and baseline of activity. Using a type of inducible reporter, measures of mRNA for gain or loss-of-signal activity can be used to understand the reporter gene at the transcription factor-level as they relate to the gene FOS and JUN. Furthermore, this assay endpoint can be referred to as a primary readout, because this assay has produced multiple assay endpoints where this one serves a reporter gene function. To generalize the intended target to other relatable targets, this assay endpoint is annotated to the dna binding intended target family, where the subfamily is basic leucine zipper.
Human liver HepG2 cells are transiently transfected with multiple reporter transcription units (MRTUs) in 6-well plates using FuGene 6 reagent (Roche; 3 ml FuGene/1 mg DNA). The MRTU constructs are regulated by a cis-regulating element (promoter). […] A major difference between the CIS and TRANS system is that in CIS activities of endogenous TFs are measured, whereas the TRANS assay evaluates changes in activities of exogenous, chimeric NR-Gal4 proteins. […] At the end of 24 hour incubation, total RNA was isolated using TriZol reagent (Invitrogen). The isolated RNA is then reverse-transcribed using oligo(dT) primer and Mo-MLV reverse transcriptase (Invitrogen) with DNAse I (Ambion) treatment for 30 min. The one-tenth of the produced cDNA was amplified by PCR using Taq DNA polymerase (Invitrogen) and two reporter sequence-specific primers. The PCR products were fluorescently labeled by primer extension with 6-arboxyfluorescein (6-FAM) 5'-labeled reporter sequence-specific primer (2 min at 95 C, 20 s at 68 C and 10 min at 72 C) and these products were digested with 5U of HpaI (New England Biolabs) for 2h at 37 C. The fragments were purified using Qiaquick PCR columns (Qiagen), analyzed on an ABI 3130xL genetic analyzer (Applied Biosystems) with peak positions identified by using a set of X-rhodamine (ROX)-labeled MapMarker1000 molecular weight standards (BioVentures). The raw capillary electrophoresis data was processed using Attagraph software (Attagene).
With `CCCCCC(=O)OCCc1ccccc1`, the compound was called inactive.

Usually AC50 stands for the concentration giving half of the maximal activity seen. For the compound `C=C(C)C(=O)O[C@H]1C[C@@H]2CC[C@@]1(C)C2(C)C`, the AC50 is 100 µM (active).

In the case of `CCc1c(C)cc(N)c(CC)c1N`, the result was inactive.

Regarding `C=C[C@@H](C)CCC=C(C)C`, the compound was called inactive.

For `CCc1ccc(C=O)cc1`, the compound was classed as inactive.

For `Fc1c(F)c(F)c(Br)c(F)c1F`, the outcome was inactive.

In the case of `CC(C)Oc1ccccc1O`, the compound was classed as inactive.

For `CCCC(C)C=O` (stereo not given), the call was inactive.

For `CNC[C@H](O)c1cccc(O)c1`, the compound was called inactive.

`CC1(CO)CN(c2ccccc2)NC1=O` (stereo not given): the compound was called inactive.

`O=C[C@H](O)[C@H](O)[C@H](O)CO`: the result was inactive.

As to `C=C(C)C(=O)NCCCN(C)C`, the compound was classed as inactive.

Turning to `CCCCCCCCCCCCSC`, the compound was called inactive.

Regarding `O=C(O)CN(CCN(CC(=O)O)CC(=O)O)CCN(CC(=O)O)CC(=O)O`, the outcome was inactive.

As for `C=C(C)[C@@H]1CC[C@@H](C)C[C@@H]1O`, the call was inactive.

Consider `CCCCCCC#CC(=O)OC`, for which the call was inactive.

Regarding `C[C@H]1C[C@H]2[C@@H]3CCC4=CC(=O)C=C[C@]4(C)[C@@]3(F)[C@@H](O)C[C@]2(C)[C@@]1(O)C(=O)COP(=O)(O)O`, the result was inactive.

As for `BrC1CCC(Br)C(Br)CCC(Br)C(Br)CCC1Br` (stereo not given), the AC50 is 36.2 µM (active).

Turning to `Cc1cccc(C)c1C`, the result was inactive.

For `O=C(O)CCSCCC(=O)O`, the result was inactive.

`CC1CCC2CC1C2(C)C` (stereo not given): the outcome was inactive.

With `Nc1cccc(S(=O)(=O)c2cccc(N)c2)c1`, the result was inactive.

On to `S=C(S)NCCNC(=S)S`, for which the compound was called inactive.

Consider `O=C1CCCCCCCCCCCCCCO1`, for which the half-maximal activity concentration (AC50) was 46.2 µM (active).

Turning to `CCC(C(=O)NC(N)=O)c1ccccc1` (stereo not given), the compound was classed as inactive.

Take `O=C(O)c1ccc(C(=O)O)cc1`: the compound was classed as inactive.

Consider `COc1cc(C=O)ccc1OC(=O)C(C)C`, for which the call was inactive.

With `CCCCCCCCCC=O`, the compound was classed as inactive.

As to `O=P(c1ccccc1)(c1ccccc1)c1ccccc1`, the compound was classed as inactive.

As for `COC(=O)c1ccc(C)cc1`, the outcome was inactive.

Turning to `CC(C=O)Cc1ccc(C(C)C)cc1` (stereo not given), the call was inactive.

On to `CC1CCC(C(C)CS)CC1S` (stereo not given), for which the result was inactive.

Consider `C=CC(=O)NCOCC(C)C`, for which the compound was called inactive.

Take `CCC(C)(O)CCC=C(C)C` (stereo not given): the compound was classed as inactive.

Regarding `COc1ccc(Cl)cc1C`, the outcome was inactive.

Consider `CCCCOCCOCCSC#N`, for which the call was inactive.

Turning to `C[C@H]1C[C@@H]2[C@H]([C@@H](O)C[C@@]3(C)[C@H]2CC[C@]3(O)C(=O)CO)[C@@]2(C)C=CC(=O)C=C12`, the outcome was inactive.

Consider `O=C1OC2(c3cc(Br)c(O)c(Br)c3Oc3c2cc(Br)c(O)c3Br)c2c(Cl)c(Cl)c(Cl)c(Cl)c21`, for which the compound was called inactive.

In the case of `Cc1ccc2n[nH]nc2c1`, the outcome was inactive.

For `CC(=O)C(=O)O`, the result was inactive.
